Drawing on PubChem BioAssay (NCI), this text covers growth for eight compounds.

About 83,000 compounds went through this panel and 20% of them were active in at least one assay; those are over-represented in the sample as a whole.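 Results are percent growth after 48 hours of single-concentration exposure. 100 means growth as in untreated cells, lower positive values show inhibition; negative values down to -100 show cell death.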 A number with no mark means an inactive call. Calls of active or inactive are those of the source. Rule for the calls: active = growth percent below 10; inactive = the rest.

Test systems include SK-MEL-2 melanoma; EKVX NSCLC; SN12C renal; UO-31 renal; TK-10 renal; ACHN renal; CAKI-1 renal; A498 renal; CCRF-CEM leukemia; MOLT-4 leukemia; SR leukemia; RPMI-8226 leukemia; OVCAR-8 ovarian; OVCAR-5 ovarian; OVCAR-4 ovarian; SK-OV-3 ovarian; IGROV1 ovarian; OVCAR-3 ovarian; HS 578T breast; NCI/ADR-RES ovarian.
Common to all, as to assay: NCI-60 one-dose screen, 48 h (100 = growth as untreated, 0 = no growth, -100 = all killed)
What all share (settings): 10 µM unless noted

For the compound `C=CC(=O)Nc1ccc2ncnc(Nc3cccc(NS(=O)(=O)CCC)c3Cl)c2c1`, the growth in the experiment with SK-MEL-2 melanoma is 51.9%; in the experiment with EKVX NSCLC, 51.8%; with SN12C renal it was 22.9%; in the experiment with UO-31 renal, 19.2%; in the experiment on TK-10 renal it was 11.3%; in the experiment with ACHN renal, 29.3%. Moreover, the growth in the experiment with CAKI-1 renal is 22.6%; with A498 renal, -14.3% (active); in the experiment on CCRF-CEM leukemia, 50.2%; with MOLT-4 leukemia, 67.3%; in the experiment with SR leukemia, 35.7%; with RPMI-8226 leukemia it was 55.4%. The growth with OVCAR-8 ovarian is 48.2%; in the experiment on OVCAR-5 ovarian, 36.2%; in the experiment with OVCAR-4 ovarian it was 66.8%; in the experiment on SK-OV-3 ovarian, 19.6%; with IGROV1 ovarian, 18.5%; in the experiment with OVCAR-3 ovarian, 12.7%. In addition, the growth was 20.6% in the experiment on HS 578T breast and 83.4% in the experiment on NCI/ADR-RES ovarian.
Regarding `O=c1oc2ccccc2cc1-c1nn(-c2ccccc2)cc1/C=N/Nc1nc(-c2ccccc2)c(N=Nc2ccccc2)s1`, the growth is 64.9% with SK-MEL-2 melanoma; 82.3% in the experiment with EKVX NSCLC; 103% in the experiment with SN12C renal; 73.4% with UO-31 renal; 95.1% with TK-10 renal; 92.9% with ACHN renal. In addition, the growth in the experiment on CAKI-1 renal was 62.8%; in the experiment on A498 renal, 70.2%; in the experiment on CCRF-CEM leukemia it was 69.7%; with MOLT-4 leukemia, 53.5%; in the experiment with SR leukemia, 21.9%; in the experiment on RPMI-8226 leukemia, 63.1%. The growth was 77.9% in the experiment with OVCAR-8 ovarian; 102% in the experiment with OVCAR-5 ovarian; 84.7% with OVCAR-4 ovarian; 82.8% in the experiment on SK-OV-3 ovarian; 81.7% with IGROV1 ovarian; 57.1% in the experiment with OVCAR-3 ovarian. For the same compound, the growth with HS 578T breast was 87.5%; in the experiment with NCI/ADR-RES ovarian, 63.7%.
Regarding `C=CCn1c(SCC(=O)Nc2ccc(C(=O)/C=C/c3ccc(Cl)cc3)cc2)nnc1-c1ccccc1`, the growth in the experiment with SK-MEL-2 melanoma is 109%; with EKVX NSCLC it was 92.3%; in the experiment with SN12C renal it was 92.8%; in the experiment with UO-31 renal it was 76.5%; in the experiment on TK-10 renal it was 87.9%; with ACHN renal, 99.9%. The growth with CAKI-1 renal is 92.6%; with A498 renal, 99.5%; with CCRF-CEM leukemia, 85.6%; in the experiment with MOLT-4 leukemia, 68.6%; in the experiment with SR leukemia it was 82.5%; with RPMI-8226 leukemia, -16% (active). The growth with OVCAR-8 ovarian is 102%; in the experiment with OVCAR-5 ovarian, 95.3%; in the experiment on OVCAR-4 ovarian, 85.2%; with SK-OV-3 ovarian, 98.2%; in the experiment on IGROV1 ovarian, 89.1%; in the experiment with OVCAR-3 ovarian it was 90.2%. Also, the results for the growth in the experiment with HS 578T breast and with NCI/ADR-RES ovarian were 111% and 93.7%, respectively.
With `COc1ccc(C2CC(=O)Oc3c(OC)c4c(c(OC)c32)OCO4)cc1` (stereo not given), the growth in the experiment on SK-MEL-2 melanoma is 101%; in the experiment with EKVX NSCLC, 101%; in the experiment on SN12C renal, 98%; with UO-31 renal it was 84.7%; in the experiment on TK-10 renal, 96.4%; in the experiment with ACHN renal, 103%. Further, the growth is 96.8% in the experiment with CAKI-1 renal; 88.7% in the experiment with A498 renal; 88.9% in the experiment with CCRF-CEM leukemia; 96.3% in the experiment with MOLT-4 leukemia; 61.8% in the experiment on SR leukemia; 89.4% with RPMI-8226 leukemia. The growth was 98.2% in the experiment on OVCAR-8 ovarian; 92.2% in the experiment on OVCAR-5 ovarian; 106% with OVCAR-4 ovarian; 92% with SK-OV-3 ovarian; 92.7% in the experiment with IGROV1 ovarian; 109% with OVCAR-3 ovarian. The growth is 93.7% in the experiment on HS 578T breast and 92.4% with NCI/ADR-RES ovarian.
Turning to `C#CCOc1cccc(-c2ncnc3cc(NC(=O)CCl)ccc23)c1`, the growth in the experiment on SK-MEL-2 melanoma was -4.29% (active); in the experiment with EKVX NSCLC, 11%; with SN12C renal, -65.8% (active); in the experiment with UO-31 renal, -93.7% (active); with TK-10 renal, 11.8%; in the experiment on ACHN renal, -99.6% (active). Besides, the growth in the experiment with CAKI-1 renal is -94.4% (active); in the experiment on A498 renal, 59.4%; in the experiment on CCRF-CEM leukemia, -15.6% (active); in the experiment with MOLT-4 leukemia, -6.64% (active); in the experiment on SR leukemia, -11.5% (active); in the experiment with RPMI-8226 leukemia it was -38.1% (active). Further, the growth was -5.91% (active) in the experiment with OVCAR-8 ovarian; -47.3% (active) with OVCAR-5 ovarian; -25.6% (active) in the experiment with OVCAR-4 ovarian; 51% in the experiment with SK-OV-3 ovarian; -54.2% (active) in the experiment with IGROV1 ovarian; -78.2% (active) in the experiment on OVCAR-3 ovarian. For the same compound, the growth in the experiment with HS 578T breast is 17%; with NCI/ADR-RES ovarian, 1.21% (active).
Take `O=C(O)c1cc2ccccc2s1`: the growth is 127% with SK-MEL-2 melanoma; 106% in the experiment on EKVX NSCLC; 106% with SN12C renal; 94.5% with UO-31 renal; 123% with TK-10 renal; 103% with ACHN renal. Besides, the growth was 94.7% in the experiment on CAKI-1 renal; 108% with A498 renal; 100% in the experiment with CCRF-CEM leukemia; 100% in the experiment with MOLT-4 leukemia; 104% with SR leukemia; 105% with RPMI-8226 leukemia. Moreover, the growth is 102% in the experiment on OVCAR-8 ovarian; 103% in the experiment on OVCAR-5 ovarian; 113% in the experiment with OVCAR-4 ovarian; 103% in the experiment on SK-OV-3 ovarian; 106% in the experiment with IGROV1 ovarian; 120% with OVCAR-3 ovarian. Moreover, the growth with HS 578T breast was 99.3%; in the experiment on NCI/ADR-RES ovarian, 108%.
On to `CCOC(=O)CCC(=O)P(=O)(O)O`, for which the growth with SK-MEL-2 melanoma is 104%; in the experiment on EKVX NSCLC it was 106%; in the experiment with SN12C renal, 108%; in the experiment on UO-31 renal, 105%; in the experiment on TK-10 renal, 99.3%; in the experiment with ACHN renal it was 91.6%. The growth in the experiment on CAKI-1 renal is 137%; in the experiment on A498 renal it was 107%; with CCRF-CEM leukemia, 75.1%; in the experiment with MOLT-4 leukemia, 62.6%; in the experiment with SR leukemia it was 4.41% (active); in the experiment on RPMI-8226 leukemia, 42.1%. Further, the growth in the experiment with OVCAR-8 ovarian is 97.1%; with OVCAR-5 ovarian, 116%; in the experiment on OVCAR-4 ovarian, 115%; with SK-OV-3 ovarian, 80.5%; with IGROV1 ovarian, 110%; with OVCAR-3 ovarian it was 115%. Further, the growth is 114% in the experiment with HS 578T breast and 102% with NCI/ADR-RES ovarian.
For the compound `CC1(C)CC(=O)C2=C(C1)OC(C(=O)c1ccccc1)C2c1cccc(Oc2ccccc2)c1` (stereo not given), the growth in the experiment on SK-MEL-2 melanoma is 25%; with EKVX NSCLC, 36.4%; with SN12C renal, 38.7%; in the experiment with UO-31 renal, 15.6%; with TK-10 renal it was 63.8%; with ACHN renal, 32.7%. The growth with CAKI-1 renal is 41.6%; in the experiment with A498 renal, 49.6%; with CCRF-CEM leukemia, 34.5%; in the experiment with MOLT-4 leukemia it was 12.2%; in the experiment on SR leukemia, 26.2%; with RPMI-8226 leukemia it was 34.6%. Further, the growth with OVCAR-8 ovarian was 48.5%; with OVCAR-5 ovarian, 88.7%; in the experiment with OVCAR-4 ovarian, 28.6%; in the experiment with SK-OV-3 ovarian it was 64%; with IGROV1 ovarian, 89.5%; in the experiment on OVCAR-3 ovarian, 64.2%. Moreover, the growth in the experiment with HS 578T breast is 68.4%; in the experiment on NCI/ADR-RES ovarian it was 38.3%.
